The campaign covered roughly 94,000 compounds. About 6,200 (6.6%) were called active. About 31% were inconclusive and are not listed. What follows is part of a selection rich in actives, with near analogues and random picks from the rest. A number with no mark means an inactive call. Calls follow the shape of the dose curve; as a rule, active = well fitted inhibition curve with a large enough effect; inconclusive = small, poorly fitted or top-dose-only effect; inactive = flat fitted curve, though single readings scatter.
test: Cytotoxic Profiling in HEK 293 Cell Line of Diverse Libraries Using Quantitative High-Throughput Screening; settings: HEK 293 viability, ATP luminescence (CellTiter-Glo), 48-72 h; series mostly up to 115 µM; activity change, negative = cytotoxicity: at the top concentration; also: nearly all actives have a fitted effect of over 60% in size
In short: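 Cells seeded first (HEK 293, 250 cells/well), then compound added by pintool. Incubation ran 48 or 72 hr at 37 degree Celsius. CellTiter-Glo was added and luminescence imaged after 10 min at room temperature.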
% is scaled to controls: 0 for no effect and ±100 for the full control effect; potency is read from the fitted curve at half-maximal effect.

SMILES | activity change, negative = cytotoxicity | outcome | Potency
O=C(NCc1cccnc1)C1CCCN(c2ccnc3ccnn23)C1 (configuration not stated) | -27.3% | – | –
O=C1N[C@H](CC(=O)N2CCN(Cc3ccccc3)CC2)C(=O)Nc2ccccc21 | 7.44% | – | –
COCc1nnc2n1CCC(NC(=O)NCCc1ccccc1)CC2 (configuration not stated) | -2.98% | – | –
O=C(NCc1ccccc1Cl)c1cn2cc(-c3ccc(C(F)(F)F)cc3)sc2n1 | -12.3% | – | –
COc1cccc(NC(=O)N[C@H]2CCN(C(=O)C=C(C)C)[C@@H]2C(=O)N[C@@H](Cc2cccs2)C(N)=O)c1 | -0.217% | – | –
COCCNC(=O)c1cnc2n[nH]c(-c3ccccc3OC)c2n1 | – | inactive | –
O=C(NC[C@H]1O[C@@H](CO)[C@@H](O)[C@H]1N1CCN(c2ccccc2)CC1)c1ccccc1Cl | -0.559% | – | –
Cc1cc2ncc(C(=O)NCc3cccnc3)cn2n1 | – | inactive [at 172 µM] | –
CCN(CC)c1ncccc1CNC(=O)Nc1ccc2c(c1)OCO2 | -14.6% | – | –
COc1ccc(N2CC(COc3ccccc3)Oc3ncccc3[S+]2(=O)[O-])cc1 (configuration not stated) | -26% [at 57.5 µM] | – | –
Cn1c(CNC(=O)Cn2nc3c(cc2=O)CCCC3)nc2ccccc21 | -0.627% | – | –
O=C1Cc2c(-c3ccc(Oc4ccccc4)cc3)n[nH]c2CN1CCc1ccncc1 | – | – | 79.4 µM (active)
Cc1nccnc1N1CCC(c2nnc(CN3CCCC3)n2C)CC1 | -7.58% | – | –
CN1C[C@@H](NC(=O)c2ccc(C(C)(C)C)cc2)C[C@H]1c1nc(-c2ccc3ccccc3c2)no1 | – | – | 22.4 µM (active)
COCCN1Cc2cc(OC)ccc2N(CC(O)COc2ccc(OC)cc2)CCC1=O (configuration not stated) | -16.6% | – | –
CNC(=O)[C@@H](Cc1ccccc1)N1CCC[C@H]1C(=O)NCC1CC1 | -15% [at 172 µM] | – | –
CCOc1ccccc1NC(=O)Cn1c(=O)n(-c2ccccc2)c(=O)c2c1cc(C)n2C | -1.28% | – | –
COc1ccccc1Nc1cnc2ccc(-c3ccc(OC)c(OC)c3)nn12 | – | – | 11.2 µM (active)
CCCCCC(=O)Nc1nc2c(s1)C[C@@H]1[C@](C)(CO)[C@H](O)CC[C@@]1(C)[C@@H]2CC(=O)N1CCC(C(N)=O)CC1 | 0.324% | – | –
COc1ccc(Nc2ccnc(N3CCCC(C(=O)NCc4ccc(C(F)(F)F)cc4)C3)n2)cc1 (configuration not stated) | – | – | 20 µM (active)
COc1ccccc1-c1ccc(C(=O)O)cc1 | -1.49% [at 172 µM] | – | –
O=C([C@@H]1C[C@H](F)CN1C(=O)Nc1ccccc1)N1CCCCC1 | 0.832% | – | –
COc1ccc2ccc(OCc3nc(C(=O)N4CCC(=O)NCC4C)co3)cc2c1 (configuration not stated) | – | – | 44.7 µM (active)
COc1ccc(C(=O)N2CCCC(n3cc(-c4nc(C5CC5)no4)nn3)C2)cc1 (configuration not stated) | -16.6% | – | –
CCNC(=O)[C@@H]1CCCN1[C@@H](C(=O)NC)c1ccccc1OC | 2.6% [at 172 µM] | – | –

SMILES | activity change, negative = cytotoxicity | outcome | Potency
O=C1CC(c2nc(-c3ccc4nc[nH]c4c3)no2)CN1Cc1ccncc1 (configuration not stated) | 1.22% | – | –
O=C1NC2(Cc3ccccc31)CN([S+](=O)([O-])c1cccc(C(F)(F)F)c1)C2 | -6.46% | – | –
O=C(Cn1nc2n(c1=O)CCCCC2)N1CCc2ccccc21 | – | inactive | –
CN(C)c1ccc(C(=O)N[C@H]2C[C@H]3C(=O)NC[C@@H](CCC(=O)N4CCc5ccccc54)N3C2)cc1 | -18.7% | – | –
COc1cc(OC)cc(C(=O)N2CCCC(n3cc(-c4nc(C(C)C)no4)nn3)C2)c1 (configuration not stated) | -23.9% | – | –
CCNC(=O)C1C(c2cccc(NC(=O)c3cccc(C)c3)c2)OC(=O)N1Cc1cccc(Cl)c1 (configuration not stated) | – | – | 28.2 µM (active)
COc1ccccc1CN1CCc2nc(C3CC3)nc(-c3ccc(O)cc3)c2CC1 | – | – | 44.7 µM (active)
Cc1cccc(CNC(=O)C2Cn3cccc3C(=O)N2CC(C)C)c1 (configuration not stated) | -18.7% | – | –
COc1ccc(CC(=O)N2CCC(Cc3nc(C(C)C)no3)CC2)cc1Cl | -27.9% | – | –
CO[C@H]1CN(C(C)C)[C@H]1C1CCN(C(=O)NCCc2ccccc2)CC1 | 2.29% | – | –
Cc1ccccc1CN1CCc2ncc(C(=O)NCCOc3ccccc3)n2CC1 | – | – | 79.4 µM (active)
O=C(NCc1nnc2ccccn12)C1NCCc2[nH]cnc21 (configuration not stated) | 0.78% | – | –
CC(C)(C)c1cc(CC2(NCc3ccc(C#N)cc3)COC2)no1 | -28.2% [at 172 µM] | – | –
C=CCN(C)c1nc(C)nc2c1CCN(C(=O)N1CCOCC1)CC2 | 2.16% | – | –
O=C(CCCc1ccccc1)Nc1ccc(-c2nnc3n2CCCC3)cc1 | -2.04% | – | –
O=C1NCc2ccccc2CC12CCN(Cc1ccc(O)cc1)CC2 | 2.63% | – | –
COc1ccc(CN2C=C(C(=O)OCc3nc(C)no3)C(C)=NS2(=O)=O)cc1 | -6.25% | – | –
O=c1c2nc(OCc3ccc(-n4cccn4)cc3)ccc2ncn1Cc1ccccc1 | – | – | 28.2 µM (active)
Cc1noc(C)c1[S+](=O)([O-])N1CCC(C(=O)N2CCC(c3nc4ccncc4[nH]3)C2)CC1 (configuration not stated) | -0.958% | – | –
COc1ccc(C(=O)N[C@@H]2CCC[C@@H]2C(=O)NCc2cccc(OC)c2)cc1 | -0.388% | – | –
COc1ccc(-c2nc(CN3CCOC(CN)C3)c(C)o2)c2ccccc12 (configuration not stated) | – | – | 31.6 µM (active)
COc1cccc(NC(=O)NC[C@H]2O[C@@H](CO)[C@@H](O)[C@H]2N(C)CCN(C)C)c1 | – | – | inactive
O=C(c1ccccc1)N1CCN(C(=O)c2nc3cccnc3n(C3CC3)c2=O)CC1 | -15.7% | – | –
Cc1nc(CCNS(=O)(=O)c2cccnc2)no1 | -4.92% | – | –
COc1cccc(CC(=O)N2CCC(CC3CC3)(NC(=O)c3ccccc3)CC2)c1 | -16.1% | – | –

SMILES | activity change, negative = cytotoxicity | outcome | Potency
CN(C)c1cccc(-c2cnc(Nc3ccc(N4CCOCC4)cc3)c3c2CCO3)c1 | – | – | 22.4 µM (active)
COc1ccc(CC(=O)N2CCc3nc(C4CC4)nc(-c4ccc(O)cc4)c3CC2)cc1 | -15.7% | – | –
Cc1nsc(NC(=O)N2CCC(CO)CC2)n1 | -4.07% | – | –
COc1cccc(S(=O)(=O)N2CCC(n3cnnc3C3CC3)CC2)c1 | -22.4% | – | –
Cc1ccc(C)c2c(=O)cc(CN3CCN(CCn4cncn4)CC3)[nH]c12 | -24% | – | –
O=C(Nc1ccc([C@H]2OCC(=O)N(C3CCOCC3)[C@@H]2CO)cc1)c1ccc(F)c(Cl)c1 | -13% | – | –
CC(=O)c1cc(CN2CCN(c3nnc(C(F)(F)F)s3)CC2)cs1 | -31.2% | – | –
CC(C)(C)CC(=O)Nc1ccc2c(N3CCOCC3)ncnc2c1 | -29.9% | – | –
Cn1cc(CN2CCN(Cc3ccccc3)CC2)ccc1=O | -24.9% | – | –
COc1ccc(-c2[nH]ncc2CN2CCCC(C(=O)NCc3ccccc3)CCNC(=O)CC2)cc1 (configuration not stated) | -3.9% | – | –
O=C(NC[C@H]1O[C@@H](CO)[C@@H](O)[C@H]1N1CCOCC1)c1ccco1 | -4.16% [at 172 µM] | – | –
O=c1n(CCN2CCN([S+](=O)([O-])c3cccs3)CC2)nc2n1CCCC2 | -2.54% | – | –
COc1ccc(C(=O)N2CCc3n[nH]c(=O)n3CC2)cc1F | -2.48% | – | –
O=C(c1cccc(O)c1)N1CCNc2cnc(Nc3cccc(F)c3)nc2C1 | – | – | 100 µM (active)
C=C(C)CCC(C)N1CCC(N2CCC(C(=O)NCc3ccccn3)CC2)CC1 (configuration not stated) | -4.18% | – | –
COc1ccccc1-c1cnc(Nc2ccncc2)c2c1CCO2 | – | – | 63.1 µM (active)
Cc1ccc(-c2cc(N3CCC(CNC(=O)c4ccc(N(C)C)cc4)CC3)n[nH]2)cc1 | -2% | – | –
Cc1csc(CCNC(=O)C[C@H]2NC(=O)c3ccccc3NC2=O)n1 | – | inactive | –
CCOCC(=O)N1[C@@H]2CC[C@H]1CC(NC(=O)c1ccc(F)cc1)C2 (some centres not stated) | 3.15% | – | –
COc1ccc(C(=O)Nc2cc(-c3ccccn3)nn2-c2ccccc2)cc1 | -27.8% | – | –
CCCN1C(=O)[C@H]2CC[C@@H]1CN(C(=O)c1nc(-c3ccccc3)[nH]c1C)C2 | 1.99% | – | –
CC1(C(=O)N2CCc3ccccc3C2)CCOCC1 | – | inactive [at 230 µM] | –
O=C(C1CCCC1)N1Cc2ccccc2CC2(CCCCN2CC2CCNCC2)C1 (configuration not stated) | – | – | 25.1 µM (active)
NC(=O)[C@@H](Cc1ccccc1)NC(=O)[C@@]1(O)C[C@@H](O)[C@H](O)[C@@H](NC(=O)Nc2ccc(OC(F)(F)F)cc2)C1 | 0.41% | – | –
CCN(CC)C(=O)C(NC(=O)c1ccc(OC)cc1)C1CCN(C(=O)c2ccc(F)cc2)CC1 (configuration not stated) | -3.47% | – | –

SMILES | activity change, negative = cytotoxicity | outcome | Potency
O=C(c1cccc(F)c1)N1CCC(CCOc2ccc(F)cc2)C1 (configuration not stated) | – | – | 44.7 µM (active)
O=C(c1nc(-c2cccnc2)c2cnccn12)N1CCN(c2ncccn2)CC1 | -2.6% | – | –
Cc1cc(=O)n(CC(=O)Nc2cccc(Cl)c2C)c(N2CCc3ccccc3C2)n1 | 1.27% | – | –
COc1cccc(-c2cccc(C(=O)N3CCCC3C(=O)NCC3CC3)c2)c1 (configuration not stated) | -24.8% | – | –
CNC(=O)c1noc([C@@H]2CC(F)(F)CN2Cc2ccc(C)cn2)n1 | 1.02% | – | –
COc1ccc(OC)c(CNC(=O)CC2C(=O)NCCN2CC=C(C)C)c1 (configuration not stated) | – | inactive | –
COc1ccc2nc(C[C@@H]3C[C@@H](C(C)C)[C@H](CNC(=O)CC(C)(C)CC(=O)O)C=C3C)[nH]c2c1 | -19.4% | – | –
C#CCNC(=O)C1CCN(Cc2ccccc2-c2ccccc2F)CC1 | -26.1% | – | –
O=C(c1ccc(F)cc1)N1CCC2(CC1)CC(OCC1CC1)CCO2 (configuration not stated) | -5.72% | – | –
O=C(NCC(=O)N1CCC(c2ccccc2)CC1)c1ccc(-c2cccc(C(F)(F)F)c2)cc1 | -41.8% | – | –
CCCn1c(C)cnc1C1CCN(C(=O)C2CCCC2)C1 (configuration not stated) | -0.0753% | – | –
N#Cc1cccc(NC(=O)O[C@@H]2CO[C@H]3[C@@H]2OC[C@@H]3Nc2nccc(-c3ccccc3)n2)c1 | – | – | 22.4 µM (active)
COc1ccc(Cn2c(CN(C)S(C)(=O)=O)n[nH]c2=O)cc1 | 1.29% | – | –
O=C(C[C@@H]1CCNC[C@@H]1Cc1cc(CSc2ccccc2)on1)NCc1ccc2c(c1)OCO2 | – | – | 35.5 µM (active)
COc1ccc(OC)c(NC(=O)c2cc3n(n2)CC(c2ccc(Cl)cc2)OC3)c1 (configuration not stated) | 3.27% | – | –
COC(=O)C1=CN(CC(=O)Nc2cccc(OC)c2)S(=O)(=O)N=C1C | -21.2% | – | –
COc1ccc(C(=O)N2CC(c3nnc(-c4ccncc4)o3)C3(CCOCC3)C2)cn1 (configuration not stated) | -1.02% | – | –
CC1=C[C@@H](CN(CC2CC2)CC2CC2)[C@H](C(C)C)C[C@H]1Cc1nc2c(C)cccc2[nH]1 | – | – | 89.1 µM (active)
COc1cccc(CN2CCN(C(=O)c3cnc4ccccn4c3=O)CC2=O)c1 | -6.66% | – | –
CN1[C@@H](CCC(=O)NCc2ccccc2)CNC(=O)[C@@H]2[C@H]1CCN2Cc1csnn1 | 0.839% [at 172 µM] | – | –
Cc1cc2nc3n(c(=O)c2n1CC(=O)Nc1cc(F)cc(F)c1)CCCC3 | 12.9% | – | –
O=C(c1c(OCC2CC2)cc(=O)n2c1CCOCC2)N1CCCCCC1 | -9.09% | – | –
